This is a sample that favours compounds with a hit; in the whole collection about 0.25% have one here.
USP2a inh = inhibitors of human ubiquitin-specific protease USP2a. O75604. USP2 core, Ub-CHOP2 coupled fluorogenic reporter, 485/531. Potency, µM (top dose mostly 38.3 µM), hits mostly inhibitors. actives 0.01% (n = 330,000). AID 463254
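USP2 core (10nM final) preincubated 30min RT with compound in 20mM Tris-HCl pH 8.0, 2mM CaCl2, 2mM beta-mercaptoethanol, 0.05% CHAPS; 25nM Ub-CHOP2 plus 25nM reporter substrate added, fluorescence (Ex485/Em531) read after 60min.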
PGK inhibitor = T. brucei PGK inhibition. P07378. PGK/GAPDH coupled, Kinase-Glo luminescence, 60 min. Potency, µM (series often up to 57.5 µM), usual class: inhibitors. actives 0.043% (n = 380,000). AID 602233; also: nearly all actives have a fitted effect of over 60% in size
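Luminescent ATP detection (Kinase-Glo Plus) follows a 60-minute room-temperature incubation, with wells lacking PGK as controls. Buffer: 100 mM TEA (pH 7.6), 5 mM MgCl2, 0.01% Tween-20. Coupling enzyme GAPDH (100 nM final) supplies unstable 1,3-BPG in-well.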
Chronic BCR inh = inhibitors of chronic active B-cell receptor signaling. ABC-DLBCL IkBa-CBG/CBR reporter, luminescence ratio, 4 h. actives 0.05% (n = 340,000). Potency, µM (top dose mostly 46.1 µM), actives largely listed as inhibitors; active = well fitted inhibition curve with a large enough effect in the signal ratio, with a control signal flat, not every such curve was filed as active; inconclusive = small, poorly fitted or top-dose-only effect, or effect the other way, or a change in a side signal; the % refers to the signal ratio
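TMD8 human ABC-DLBCL cells with doxycycline-inducible IκBα–green luciferase fusion and unfused red luciferase, in 0.5% FBS medium; compounds up to 46 uM, 4 h at 37C. Green/red luminescence ratio, filter-overlap corrected, fitted to concentration-response curves.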
Tb PFK inh-1 = blocks T. brucei phosphofructokinase; actives 0.17% (n = 330,000); Potency, µM (series often up to 57.5 µM), actives largely listed as inhibitors; O15648; T. brucei PFK, ADP-Glo luminescence; AID 485367; also: nearly all actives have a fitted effect of over 60% in size
Target sequence (O15648 whole entry, looked up): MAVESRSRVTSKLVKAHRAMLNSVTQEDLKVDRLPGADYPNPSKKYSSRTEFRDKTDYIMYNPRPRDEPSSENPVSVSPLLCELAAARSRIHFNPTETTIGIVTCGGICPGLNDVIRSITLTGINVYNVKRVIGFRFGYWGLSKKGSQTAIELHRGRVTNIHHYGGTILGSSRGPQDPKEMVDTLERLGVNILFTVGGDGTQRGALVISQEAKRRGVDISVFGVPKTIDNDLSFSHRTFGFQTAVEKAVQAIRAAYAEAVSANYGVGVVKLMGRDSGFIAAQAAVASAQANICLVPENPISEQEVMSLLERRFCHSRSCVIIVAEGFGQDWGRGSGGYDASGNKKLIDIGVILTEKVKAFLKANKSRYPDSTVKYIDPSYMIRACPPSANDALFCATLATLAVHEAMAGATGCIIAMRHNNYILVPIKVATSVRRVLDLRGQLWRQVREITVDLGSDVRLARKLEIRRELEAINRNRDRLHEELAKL
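In TEA buffer at pH 8.0 with 5 mM MgCl2, enzyme (1.25 nM) converted F6P (0.5 mM) and ATP (0.1 mM) for 45 min at room temperature. ADP product was read by luciferase luminescence.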
RGS4 inhibitor = human RGS4 inhibition | P49798 | Transcreener GDP fluorescence polarization, RGS4-accelerated GTP hydrolysis | Potency, µM (doses to about 114 µM), usual class: inhibitors | actives 0.039% (n = 390,000) | AID 504845; also: nearly all actives have a fitted effect of over 75% in size
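MLSMR compounds (23 nl, pin-transferred) preincubated 10 min at room temperature with a 500nM (2x) first reagent, then RGS4 at 900nM (2x) plus Transcreener GDP mix added; fluorescence polarization (620/688 nm) read before and after 90 min at 30 °C.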
Tb PFK KinaseGlo = orthogonal confirmation of T. brucei phosphofructokinase inhibitors. Tb PFK enzyme, ATP depletion, Kinase-Glo Plus luminescence. Potency, µM (highest dose often 57.5 µM). shares compounds with Tb PFK inh-1. actives 47% (n = 1,100). AID 504636; calls by dose curve; also: nearly all actives have a fitted effect of over 60% in size
Tb PFK inh-2 = validation of T. brucei phosphofructokinase inhibitors | shares compounds with Tb PFK inh-1 | purified T. brucei PFK, ADP-Glo luminescence, 45 min | Potency, µM (doses to about 57.5 µM), usual class: inhibitors | actives 41% (n = 1,100) | AID 504637; also: nearly all actives have a fitted effect of over 60% in size
Large screens that a line does not name were inactive (follow-up assays come after a bar, where shown). Unless noted, calls follow the shape of the dose curve; as a rule, active = well fitted curve in the direction sought with a large enough effect; inconclusive = small, poorly fitted or top-dose-only effect, or another doubt; inactive = no such curve, though single readings can be large; an effect the other way counts as inactive or inconclusive.

CC(=O)c1ccc(NC(=S)Nc2ccc(Br)c(Cl)c2)cc1	Chronic BCR inh inconclusive, Tb PFK inh-1 12µM | Tb PFK KinaseGlo 30µM | Tb PFK inh-2 inconclusive
Oc1ccc(N=Nc2ccccc2-c2nn[nH]n2)c(O)c1	Tb PFK inh-1 inconclusive, RGS4 inhibitor inconclusive (no result: PGK inhibitor) | Tb PFK KinaseGlo inactive | Tb PFK inh-2 inconclusive
COc1cc(-c2nnc(SCc3cc(=O)oc4cc(O)c(O)cc34)o2)cc(OC)c1OC	PGK inhibitor inconclusive, Tb PFK inh-1 inconclusive, RGS4 inhibitor inconclusive | Tb PFK KinaseGlo 1.7µM | Tb PFK inh-2 1.5µM
COc1cccc(C(=O)NCCSc2c(-c3ccc(F)cc3)[nH]c3ccccc23)c1OC	none (no result: USP2a inh, Chronic BCR inh, Tb PFK inh-1)
CCOC(=O)N1C(C)CN(/[N+]([O-])=N/Oc2ccc([N+](=O)[O-])cc2[N+](=O)[O-])CC1C (stereo not drawn)	none (no result: USP2a inh, PGK inhibitor, Chronic BCR inh, Tb PFK inh-1)
O=S(=O)(Cc1ccccc1)N1CCN(c2nc(-c3cccs3)nc3ccccc23)CC1	none (no result: USP2a inh, PGK inhibitor, Chronic BCR inh, Tb PFK inh-1)
CC1CCCCN1C(=O)COC(=O)c1ccc(S(C)(=O)=O)c([N+](=O)[O-])c1 (stereo not drawn)	none (no result: USP2a inh, PGK inhibitor, Chronic BCR inh, Tb PFK inh-1)
CC1CCN(S(=O)(=O)c2ccc3nc(NCc4ccccc4)ccc3c2)CC1	none (no result: USP2a inh, Chronic BCR inh, Tb PFK inh-1)
CCOC(=O)CSc1nnc(-c2cc(OC)c(OC)c(OC)c2)o1	none
Cc1ccccc1-c1nn[nH]n1	none
NC[C@H](O)c1ccc(O)c(O)c1	Tb PFK inh-1 2.1µM | Tb PFK KinaseGlo inactive | Tb PFK inh-2 inactive

Bioassay records from PubChem BioAssay.
